{"source": "PubChem BioAssay (NCI)", "note": "The panel holds about 83,000 compounds, 20% with a hit somewhere; the sample as a whole holds those more often.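 Results are percent growth after 48 hours of single-concentration exposure. 100 means growth as in untreated cells, lower positive values show inhibition; negative values down to -100 show cell death.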 Values without a mark were called inactive. Calls of active or inactive are those of the source.", "data": [{"test_system": "CCRF-CEM leukemia", "test": "NCI-60 one-dose screen, 48 h (100 = growth as untreated, 0 = no growth, -100 = all killed)", "conditions": "10 µM unless noted", "procedure": "Growth inhibition of the CCRF-CEM human tumor cell line is measured as a screen for anti-cancer activity. Cells are grown in 96 well plates and exposed to the test compound for 48 hours. Compounds are tested at a single concentration, which is 10^-5 M for most compounds. The reported endpoint is percent growth (GI% or GIPRCNT), where numbers from 0 - 100% represent growth inhibition, and numbers from -100% - 0 represent cell death. For example, a value of 40 represents 60% growth inhibition. A value of 0 means no net growth occurred over the course of the experiment. A value of -40 indicates 40% of cells at the beginning of the experiment died by the end of the experiment. A value of -100 means all cells are dead at the end of the experiment.\nNCI-60 Human Tumor Cell Lines Screen was performed using the standard one-dose NCI protocol, which is described in more detail at https://dtp.cancer.gov/discovery_development/nci-60/default.htm.\nCompounds with GIPRCNT values below 10 were considered active. Activity score was based on GIPRCNT using the following formula: […]\nScore is 0 for GIPRCNT values of 100 or above, 50 for GIPRCNT values of 0, and 100 for GIPRCNT values of -100.", "values": [{"smiles": "COc1cccc(/C=C/C(=O)c2c(C)nc3ccccc3c2/C=C/c2ccc(C)cc2)c1OC", "growth": "16.6%"}, {"smiles": "COc1cccc(-c2nn(-c3ccccc3)cc2-c2ccnc(NCCCNC(=O)Nc3ccc(Cl)c(Cl)c3)c2)c1", "growth": "1.35% (active)"}, {"smiles": "COCCN(C(=O)c1ccc(F)cc1F)c1c(N)n(Cc2ccccc2)c(=O)[nH]c1=O", "growth": "94.5%"}, {"smiles": "COc1ccc2nc(NNC(=O)c3cnccn3)c3cccn3c2c1", "growth": "1.48% (active)"}, {"smiles": "Cc1ccc(S(=O)(=O)n2cc(CNc3ccc(N4CCOCC4=O)cc3)c3ccccc32)cc1", "growth": "53.5%"}, {"smiles": "CSc1n(Cc2ccc3ccccc3c2)c(C)c[n+]1Cc1ccc2ccccc2c1", "growth": "1.28% (active)"}, {"smiles": "COc1ccc2[nH]c(O)c(C(=Nc3ccc(N(C)C(=O)CN4CCN(C)CC4)cc3)c3ccccc3)c2c1", "growth": "23.2%"}, {"smiles": "CCN1C(=O)N(CC)C2Nn3c(s/c(=C\\c4cccc([N+](=O)[O-])c4)c3=O)=NC21", "note": "(stereo not given)", "growth": "46%"}, {"smiles": "c1c[nH]c(CNC2CCCCC2)c1", "growth": "96.6%"}, {"smiles": "O=C(Cc1ccc(F)c(F)c1)Nc1cc(C2(C(F)(F)F)CC2)nn1Cc1ccccc1", "growth": "20.1%"}, {"smiles": "COc1ccc(OC)c2c1[nH]c(=O)c1c3ncccc3cn21", "growth": "36.5%"}, {"smiles": "O=C(/C=C/c1c(Cl)nc2sccn12)c1ccc(F)c(F)c1", "growth": "71.7%"}, {"smiles": "C[C@H]1[C@H]2[C@H]3CC[C@@H]4[C@@]5(C)C/C(=C/c6cccnc6)C(=O)C(C)(C)[C@@H]5CC[C@@]4(C)[C@]3(C)CC[C@]23CO[C@]1(C)[C@@H](C(=O)/C=C\\c1cccnc1)C3", "growth": "17.9%"}, {"smiles": "Cc1nc2ccccc2c(/C=C/c2ccc(Cl)cc2)c1C(=O)/C=C/c1ccc(F)cc1", "growth": "6.9% (active)"}, {"smiles": "CCN1CCN(c2cc(C)nc(NCc3cc(Nc4ccnc5cc(Cl)ccc45)ccc3F)n2)CC1", "growth": "16.6%"}, {"smiles": "COc1ccc2c(c1)C(=O)/C(=C/c1ccc(OCC(=O)Nc3nccs3)cc1)O2", "growth": "-73.8% (active)"}, {"smiles": "O=C(NCCNc1cc(-c2cn(-c3ccccc3)nc2-c2cccc(O)c2)ccn1)Nc1ccccc1", "growth": "79.3%"}, {"smiles": "Cc1ccc(/C=C/c2c(C(=O)/C=C/c3ccc(Cl)cc3)c(C)nc3ccccc23)cc1", "growth": "4.53% (active)"}, {"smiles": "COCN1CCC2N(COC)CCC3N(COC)CCC1N23", "note": "(stereo not given)", "growth": "104%"}, {"smiles": "Cc1cc(NCc2cc(Nc3ccnc4cc(Cl)ccc34)ccc2F)nc(N2CCN(c3ccccc3)CC2)n1", "growth": "-7.8% (active)"}, {"smiles": "COC(=O)[C@]12CC[C@@H](C)[C@H](C)[C@@H]1C1=CC[C@@H]3[C@@]4(C)C(C=O)=C[C@@](C)(COS(C)(=O)=O)[C@@H]4C(=O)C[C@@]3(C)[C@]1(C)CC2", "growth": "30.9%"}, {"smiles": "COc1cccc(-c2nc3sccn3c2/C=C/C(=O)c2ccc(C(F)(F)F)cc2)c1", "growth": "66.8%"}, {"smiles": "CCCc1cc2c(=O)c(C(=O)OC)c[nH]c2cc1N(CC)CC", "growth": "88.2%"}, {"smiles": "CCCCCCCCCCCCCCCCCCOc1ccccc1CC(=O)OCCC[N+](C)(C)C", "growth": "25.7%"}, {"smiles": "Cc1ccccc1NC(=O)N/C(N)=N/c1nc(C)c(C)s1", "growth": "13.3%"}, {"smiles": "CN(C)CCNc1nc2ccccc2c2c1c1c(n2Cc2ccccc2)-c2ccccc2C1=O", "growth": "-60.6% (active)"}, {"smiles": "N[C@@H](CCCCNCC(=O)O)C(=O)O", "growth": "109%"}, {"smiles": "N#Cc1c2c(nn(-c3ccccc3)c1=O)C(O)=C([N+](=O)[O-])C(c1ccccc1)C2", "note": "(stereo not given)", "growth": "58%"}, {"smiles": "Clc1ccc(-c2c3ccc(=[N+]4CCCCC4)cc-3oc3cc(N4CCCCC4)ccc23)cc1", "growth": "0.54% (active)"}, {"smiles": "COc1ccc(-c2nc(SCCC(C)C)nc(N/N=C\\c3ccccc3O)c2C#N)cc1", "growth": "66.3%"}, {"smiles": "CCCCC1CCCCN1C(=O)OCC", "note": "(stereo not given)", "growth": "108%"}, {"smiles": "CC1=C(SCCC(=O)OC(C[Se]C2=C(C)C(=O)c3ccccc3C2=O)C(=O)NCCCCCC(=O)OCc2ccccc2)C(=O)c2ccccc2C1=O", "note": "(stereo not given)", "growth": "10.8%"}, {"smiles": "COc1cccc(C(=O)NCCNc2cc(-c3cn(-c4ccccc4)nc3-c3cccc(OC)c3)ccn2)c1", "growth": "25.6%"}, {"smiles": "O=C(Nc1ccc(-n2cc(-c3ccncc3)c(-c3ccc(Cl)c(O)c3)n2)cc1)N1CCOCC1", "growth": "112%"}, {"smiles": "CC(C)=C[C@@H]1c2c(c3ccccc3n(C)c2=O)O[C@H]2c3c(c4ccccc4n(C)c3=O)OC(C)(C)[C@@H]12", "growth": "46.6%"}, {"smiles": "CCc1c2c(nc3ccc(OC(=O)NCc4ccc(B5OC(C)(C)C(C)(C)O5)cc4)cc13)-c1cc3c(c(=O)n1C2)COC(=O)[C@]3(O)CC", "growth": "19.8%"}, {"smiles": "O=c1[nH][n+](-c2ccc(Cl)cc2)no1", "growth": "55.3%"}, {"smiles": "Cc1cc(=O)oc2c1ccc1oc(C#N)c(C)c12", "growth": "6.77% (active)"}, {"smiles": "COc1ccc(/C=N/C2=C(C#N)C(c3ccc(OC)cc3)c3ccc4ccccc4c3O2)cc1", "note": "(stereo not given)", "growth": "77.4%"}, {"smiles": "NC(=S)N/N=C/Cc1ccccc1", "growth": "69.9%"}]}]}
